# Several values for one entry are separate records, joined by “and”; a condition that tells them apart may be missing. Equal values may be shown once. Read-outs that look alike come from different tables or passages of the source.
# Columns and labels:
# [1] = test system: GRK7; conditions: concentration: 1 μM, replicates: in singlicate; n = 1
# [2] = test system: GSK3A; conditions: n = 1
# [3] = test system: GSK3B; conditions: n = 1
# [4] = test system: T1, HASPIN; conditions: concentration: 1 μM, replicates: in singlicate; n = 1
# T1 construct: gene GSG2
# [5] = test system: HCK; conditions: concentration: 1 μM, replicates: in singlicate; n = 1
# [6] = test system: HIPK1; conditions: concentration: 1 μM, replicates: in singlicate; n = 1
# [7] = test system: HIPK2; conditions: concentration: 1 μM, replicates: in singlicate; n = 1
# [8] = test system: HIPK3; conditions: n = 1
# [9] = test system: HIPK4; conditions: n = 1
# [10] = test system: HPK1; conditions: n = 1
# [11] = test system: HUNK; conditions: concentration: 1 μM, replicates: in singlicate; n = 1
# [12] = test system: ICK; conditions: n = 1
# [13] = test system: IGF1R; conditions: n = 1
# [14] = test system: T2, IKK-alpha; conditions: n = 1
# T2 construct: gene CHUK
# [15] = test system: T3, IKK-beta; conditions: n = 1
# T3 construct: gene IKBKB
# [16] = test system: T4, IKK-epsilon; conditions: n = 1
# T4 construct: gene IKBKE
# [17] = test system: INSRR; conditions: n = 1
# [18] = test system: INSR; conditions: n = 1
# [19] = test system: IRAK1; conditions: n = 1
# [20] = test system: IRAK3; conditions: concentration: 1 μM, replicates: in singlicate; n = 1
# [21] = concentration: 1 μM, replicates: in singlicate
# [22] = concentration: 1 μM,replicates: in singlicate, 1 µM
# 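Also: KINOMEscan kinase panel screen.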
smiles,measurement,setting,value
CN(C)CCN(C)C(=O)c1cc(-c2ccncc2)c(-c2ccc(Cl)c(O)c2)o1.Cl.Cl [SB-710397],%Inh,[1],0%
same,%Inh,[2]; [21],0%
same,%Inh,[3]; [21],14%
same,%Inh,[4],53%
same,%Inh,[5],14%
same,%Inh,[6],0%
same,%Inh,[7],0%
same,%Inh,[8]; [21],16%
same,%Inh,[9]; [21],0%
same,%Inh,[10]; [21],46%
same,%Inh,[11],38%
same,%Inh,[12]; [21],10%
same,%Inh,[13]; [21],7%
same,%Inh,[14]; [21],44%
same,%Inh,[15]; [21],35%
same,%Inh,[16]; [21],34%
same,%Inh,[17]; [21],0%
same,%Inh,[18]; [21],0%
same,%Inh,[19]; [21],56%
same,%Inh,[20],0%
CSc1nn2c(=O)cc(N3CCOCC3)nc2n1Cc1cccc(C(F)(F)F)c1C [GSK2363608],%Inh,[1],0%
same,%Inh,[2]; [22],26% and 9%
same,%Inh,[3]; [22],12% and 25%
same,%Inh,[4],0%
same,%Inh,[5],0%
same,%Inh,[6],0%
same,%Inh,[7],0%
same,%Inh,[8]; [22],11% and 15%
same,%Inh,[9]; [22],0% and 18%
same,%Inh,[10]; [22],24% and 36%
same,%Inh,[11],0%
same,%Inh,[12]; [22],0% and 12%
same,%Inh,[13]; [22],0% and 7%
same,%Inh,[14]; [22],2% and 3%
same,%Inh,[15]; [22],26% and 22%
same,%Inh,[16]; [22],0% and 13%
same,%Inh,[17]; [22],0% and 8%
same,%Inh,[18]; [22],6% and 0%
same,%Inh,[19]; [22],5% and 21%
same,%Inh,[20],0%
NC(=O)c1nnc2ccccc2c1N,%Inh,[1],0%
same,%Inh,[2]; [21],5%
same,%Inh,[3]; [21],24%
same,%Inh,[4],73%
same,%Inh,[5],0%
same,%Inh,[6],45%
same,%Inh,[7],50%
same,%Inh,[8]; [21],37%
same,%Inh,[9]; [21],4%
same,%Inh,[10]; [21],0%
same,%Inh,[11],0%
same,%Inh,[12]; [21],13%
same,%Inh,[13]; [21],0%
same,%Inh,[14]; [21],27%
same,%Inh,[15]; [21],35%
same,%Inh,[16]; [21],0%
same,%Inh,[17]; [21],12%
same,%Inh,[18]; [21],29%
same,%Inh,[19]; [21],54%
same,%Inh,[20],19%
CS(=O)(=O)c1ccc(-c2nc3n(c2-c2ccncc2)CCC3)cc1 [SKF-105942],%Inh,[1],0%
same,%Inh,[2]; [21],0%
same,%Inh,[3]; [21],10%
same,%Inh,[4],0%
same,%Inh,[5],0%
same,%Inh,[6],0%
same,%Inh,[7],0%
same,%Inh,[8]; [21],8%
same,%Inh,[9]; [21],0%
same,%Inh,[10]; [21],37%
same,%Inh,[11],27%
same,%Inh,[12]; [21],100%
same,%Inh,[13]; [21],0%
same,%Inh,[14]; [21],0%
same,%Inh,[15]; [21],0%
same,%Inh,[16]; [21],0%
same,%Inh,[17]; [21],0%
same,%Inh,[18]; [21],16%
same,%Inh,[19]; [21],1%
same,%Inh,[20],0%

# Source: PMC5540273 (PLoS ONE, 2017)
